# Results filed as inconclusive are left out. The source made the active and inactive calls. Calls come from the whole dose curve; as a rule, active = well fitted inhibition curve with a large enough effect; inconclusive = small, poorly fitted or top-dose-only effect; inactive = flat fitted curve, though single readings scatter.
# What was measured:
# [1] = qHTS profiling for inhibitors of Plasmodium falciparum proliferation (AID 504749); note: nearly all actives have a fitted effect of over 60% in size;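 for activity, negative = inhibition: 0% = DMSO vehicle and full inhibition = artemisinin control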; conditions: P. falciparum in erythrocytes, SYBR Green DNA, 72 h
# Procedure, shortened: (§1)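 SYBR Green fluorescence (ex 485 nm, em 535 nm) reports parasite DNA after 72 h compound exposure of infected red cells at 0.3% parasitemia, 2.5% hematocrit; signal normalized to 0.29 uM artemisinin and vehicle wells.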
# 3D7 = test: as above; conditions: P. falciparum in erythrocytes, SYBR Green DNA, 72 h; series mostly up to 28.7 µM
# Procedure, shortened: as §1
# [2] = at 28.7 µM (top of the series), parasite line A
# [3] = at 28.7 µM (top of the series), parasite line B
# Potency is the fitted concentration of half-maximal effect.
structure (smiles),measurement,setting,value
O=C(Nc1ccc(Cl)c(Cl)c1)C1CC1,"activity, negative = inhibition",[1]; [2],-11.1% (inactive)
same,"activity, negative = inhibition",[1]; [3],-1.73% (inactive)
same,Potency,3D7,inactive
Cc1cc(=O)n(-c2ccccc2)n1C,"activity, negative = inhibition",[1]; [2],5.57% (inactive)
same,"activity, negative = inhibition",[1]; [3],10.3% (inactive)
same,Potency,3D7,inactive
Nc1ccc(C(=O)Nc2ccccc2N)cc1,"activity, negative = inhibition",[1]; [2],-0.627% (inactive)
same,"activity, negative = inhibition",[1]; [3],14.4% (inactive)
same,Potency,3D7,inactive
O=C(Nc1ccc(Oc2ccc(Cl)cc2)c(Cl)c1)c1cc(I)cc(I)c1O,Potency,3D7,inactive
CN1CCC(=C2c3ccccc3Sc3ccccc32)CC1,Potency,[1]; parasite line A,6.31 µM (active)
same,Potency,[1]; parasite line B,10 µM (active)
same,Potency,3D7,8.91 µM (active)
Cc1c(C)n(Cc2ccccc2)c2ccc(C(=O)OCCN(C)C)cc12,"activity, negative = inhibition",[1]; [2],11.1% (inactive)
same,"activity, negative = inhibition",[1]; [3],-2.16% (inactive)
same,Potency,3D7,inactive
CCN(CC)CCOC(=O)C(c1ccccc1)C1CCCCC1 (stereo unspecified),"activity, negative = inhibition",[1]; [2],0.689% (inactive)
same,"activity, negative = inhibition",[1]; [3],-1.84% (inactive)
same,Potency,3D7,inactive
Cc1cc(N)c2cc(NC(=O)Nc3ccc4nc(C)cc(N)c4c3)ccc2n1,Potency,[1]; parasite line A,8.91 µM (active)
same,Potency,[1]; parasite line B,11.2 µM (active)
same,Potency,3D7,7.08 µM (active)
CCOC(=O)COc1ccc2c(C)c(CCN(CC)CC)c(=O)oc2c1Cl,"activity, negative = inhibition",[1]; [3],-29.4% (inactive)
same,Potency,[1]; parasite line A,3.55 µM (active)
same,Potency,3D7,inactive
COc1cc(C(=S)N2CCOCC2)cc(OC)c1OC,"activity, negative = inhibition",[1]; [2],7.95% (inactive)
same,"activity, negative = inhibition",[1]; [3],9.84% (inactive)
same,Potency,3D7,inactive
O=S1(=O)c2cccc3cccc(c23)N1CCCN1CCN(c2ccc(F)cc2)CC1,"activity, negative = inhibition",[1]; [2],7.63% (inactive)
same,"activity, negative = inhibition",[1]; [3],-0.586% (inactive)
same,Potency,3D7,inactive
CC(=O)N/N=C/c1ccc([N+](=O)[O-])o1,Potency,[1]; parasite line A,1.12 µM (active)
same,Potency,[1]; parasite line B,12.6 µM (active)
same,Potency,3D7,inactive
COc1cc2c(cc1OC)C(C(C(=O)N(CCc1ccc(OC)c(OC)c1OC)CCc1ccc(OC)c(OC)c1OC)c1ccccc1)=NCC2 (stereo unspecified),"activity, negative = inhibition",[1]; [2],14.8% (inactive)
same,"activity, negative = inhibition",[1]; [3],-1.99% (inactive)
same,Potency,3D7,4.47 µM (active)
COc1cc(-c2ccc(=O)[nH]n2)ccc1OC(F)F,Potency,[1]; parasite line A,11.2 µM (active)
same,Potency,[1]; parasite line B,0.891 µM (active)
same,Potency,3D7,inactive
Oc1ccc(Cl)cc1Sc1cc(Cl)ccc1O,"activity, negative = inhibition",[1]; [2],0.98% (inactive)
same,"activity, negative = inhibition",[1]; [3],-24.8% (inactive)
same,Potency,3D7,inactive
CC(C)(C)CC(C)(C)c1ccc(O)c(Cc2ccc(Cl)cc2Cl)c1,Potency,[1]; parasite line A,2 µM (active)
same,Potency,[1]; parasite line B,0.562 µM (active)
same,Potency,3D7,2.24 µM (active)
c1ccc(OCc2ccc(CCCN3CCOCC3)cc2)cc1,"activity, negative = inhibition",[1]; [2],3.42% (inactive)
same,"activity, negative = inhibition",[1]; [3],8.4% (inactive)
same,Potency,3D7,inactive
Cc1c(F)c(N2CCNC(C)C2)cc2c1c(=O)c(C(=O)O)cn2C1CC1 (stereo unspecified),"activity, negative = inhibition",[1]; [2],8.42% (inactive)
same,"activity, negative = inhibition",[1]; [3],6.98% (inactive)
same,Potency,3D7,inactive
O=C(COc1ccc(Cl)cc1)N1CCN(Cc2ccc3c(c2)OCO3)CC1,"activity, negative = inhibition",[1]; [2],11% (inactive)
same,"activity, negative = inhibition",[1]; [3],10.8% (inactive)
same,Potency,3D7,inactive
CO/N=C1\CN(c2nc3c(cc2F)c(=O)c(C(=O)O)cn3C2CC2)CC1CN (stereo unspecified),Potency,3D7,10 µM (active)
Nc1ccc(/C=C/c2ccc(N)cc2S(=O)(=O)O)c(S(=O)(=O)O)c1,"activity, negative = inhibition",[1]; [2],-8.57% (inactive)
same,"activity, negative = inhibition",[1]; [3],7.68% (inactive)
same,Potency,3D7,inactive
CCN(CC)CCNC(=O)COc1ccc(Cl)cc1,Potency,3D7,inactive
NCCc1ccn[nH]1,"activity, negative = inhibition","[1]; at 12.8 µM (top of the series), parasite line A",6.26% (inactive)
same,"activity, negative = inhibition","[1]; at 12.8 µM (top of the series), parasite line B",12.5% (inactive)
same,Potency,3D7,inactive
CN(C)C(=S)SC(=S)N(C)C,Potency,3D7,11.2 µM (active)
NC(=O)C(=O)N/N=C/c1ccc([N+](=O)[O-])o1,"activity, negative = inhibition",[1]; [2],-26.1% (inactive)
same,"activity, negative = inhibition",[1]; [3],-11.4% (inactive)
same,Potency,3D7,inactive
CCCCCCC[N+](CC)(CC)CCCCc1ccc(Cl)cc1,Potency,[1]; parasite line A,1.78 µM (active)
same,Potency,[1]; parasite line B,2.24 µM (active)
same,Potency,3D7,1.41 µM (active)
CCOc1ccc2nc3cc(N)ccc3c(N)c2c1,Potency,[1]; parasite line A,7.94 µM (active)
same,Potency,[1]; parasite line B,5.01 µM (active)
same,Potency,3D7,11.2 µM (active)
CCC(C(=O)OCCN(CC)CC)c1ccccc1 (stereo unspecified),"activity, negative = inhibition",[1]; [2],-4.21% (inactive)
same,"activity, negative = inhibition",[1]; [3],8.52% (inactive)
same,Potency,3D7,inactive
Cc1c(C)n(CCN(C)C)c2ccc(C(=O)OCCN(C)C)cc12,"activity, negative = inhibition",[1]; [2],-7.71% (inactive)
same,"activity, negative = inhibition",[1]; [3],-8.88% (inactive)
same,Potency,3D7,inactive
CCCCC(CC)CN=C(N)NC(N)=NCCCCCCN=C(N)NC(N)=NCC(CC)CCCC (stereo unspecified),Potency,[1]; parasite line A,1 µM (active)
same,Potency,3D7,1.58 µM (active)
